Tests used:
Assay in all cases: log2 ratio of Biotin-Ahx-Ub-VS probe labelling (fragment/DMSO); higher = less target engagement (more negative = stronger competition), active = hit call of the paper (q ≤ 0.05, log2 ratio ≤ -1)
Settings in all cases: compound concentration: 200 uM; treatment time: 3 h
[1] = biological target: T1, USP42 (UniProt Q9H9J4)
T1 sequence (whole entry): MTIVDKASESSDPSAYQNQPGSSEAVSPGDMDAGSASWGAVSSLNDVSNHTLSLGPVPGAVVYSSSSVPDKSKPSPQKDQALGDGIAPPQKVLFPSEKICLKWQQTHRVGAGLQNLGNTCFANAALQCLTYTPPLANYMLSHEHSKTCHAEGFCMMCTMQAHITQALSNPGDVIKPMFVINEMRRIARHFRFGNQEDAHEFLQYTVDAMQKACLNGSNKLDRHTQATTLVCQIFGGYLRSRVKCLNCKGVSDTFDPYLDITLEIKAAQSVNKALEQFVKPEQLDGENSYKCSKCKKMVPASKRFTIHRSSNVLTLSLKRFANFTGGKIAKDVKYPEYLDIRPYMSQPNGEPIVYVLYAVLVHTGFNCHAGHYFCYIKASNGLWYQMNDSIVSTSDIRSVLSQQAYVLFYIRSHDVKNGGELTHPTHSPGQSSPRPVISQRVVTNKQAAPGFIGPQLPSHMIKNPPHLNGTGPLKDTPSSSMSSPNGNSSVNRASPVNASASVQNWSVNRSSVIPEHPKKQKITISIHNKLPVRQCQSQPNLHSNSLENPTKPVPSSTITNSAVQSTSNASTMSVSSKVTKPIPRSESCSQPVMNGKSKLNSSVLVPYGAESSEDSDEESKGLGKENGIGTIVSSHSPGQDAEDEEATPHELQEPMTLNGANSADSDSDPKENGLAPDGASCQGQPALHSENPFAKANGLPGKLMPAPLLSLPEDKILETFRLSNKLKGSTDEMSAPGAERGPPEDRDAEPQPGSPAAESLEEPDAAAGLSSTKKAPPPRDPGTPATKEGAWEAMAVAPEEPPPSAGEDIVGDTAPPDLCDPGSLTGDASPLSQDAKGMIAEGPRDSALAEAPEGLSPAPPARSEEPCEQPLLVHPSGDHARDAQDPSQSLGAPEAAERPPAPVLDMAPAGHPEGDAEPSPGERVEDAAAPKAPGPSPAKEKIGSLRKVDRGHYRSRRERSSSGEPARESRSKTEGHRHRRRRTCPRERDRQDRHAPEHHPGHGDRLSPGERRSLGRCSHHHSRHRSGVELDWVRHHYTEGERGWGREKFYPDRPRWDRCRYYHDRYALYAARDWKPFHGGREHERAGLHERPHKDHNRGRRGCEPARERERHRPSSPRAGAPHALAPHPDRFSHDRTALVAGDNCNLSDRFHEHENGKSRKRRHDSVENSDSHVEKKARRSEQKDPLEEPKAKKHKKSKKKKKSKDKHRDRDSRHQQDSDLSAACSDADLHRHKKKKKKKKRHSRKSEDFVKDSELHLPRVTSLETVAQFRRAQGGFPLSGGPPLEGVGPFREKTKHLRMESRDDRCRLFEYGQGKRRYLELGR
In short: (§1)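 HEK293T lysate (495 µg per sample, in Tris/CHAPS/IGEPAL buffer with protease inhibitors) was exposed in triplicate for 3 h to fragment at 200 µM or to vehicle, then to Biotin-Ahx-Ub-VS at 0.5 µM final for 1 h. Labelled DUBs were enriched on NeutrAvidin, digested with LysC and trypsin, and analysed by diaPASEF LC-MS/MS. Spectronaut label-free quantities were normalised to the global median, and values are average log2 ratios of fragment over vehicle from an unpaired t-test. Only proteins with ≥2 unique peptides were used.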

[2] = biological target: USP46 (UniProt P62068)
In short: as §1

[3] = biological target: T2, USP47 (UniProt Q96K76)
T2 sequence (whole entry): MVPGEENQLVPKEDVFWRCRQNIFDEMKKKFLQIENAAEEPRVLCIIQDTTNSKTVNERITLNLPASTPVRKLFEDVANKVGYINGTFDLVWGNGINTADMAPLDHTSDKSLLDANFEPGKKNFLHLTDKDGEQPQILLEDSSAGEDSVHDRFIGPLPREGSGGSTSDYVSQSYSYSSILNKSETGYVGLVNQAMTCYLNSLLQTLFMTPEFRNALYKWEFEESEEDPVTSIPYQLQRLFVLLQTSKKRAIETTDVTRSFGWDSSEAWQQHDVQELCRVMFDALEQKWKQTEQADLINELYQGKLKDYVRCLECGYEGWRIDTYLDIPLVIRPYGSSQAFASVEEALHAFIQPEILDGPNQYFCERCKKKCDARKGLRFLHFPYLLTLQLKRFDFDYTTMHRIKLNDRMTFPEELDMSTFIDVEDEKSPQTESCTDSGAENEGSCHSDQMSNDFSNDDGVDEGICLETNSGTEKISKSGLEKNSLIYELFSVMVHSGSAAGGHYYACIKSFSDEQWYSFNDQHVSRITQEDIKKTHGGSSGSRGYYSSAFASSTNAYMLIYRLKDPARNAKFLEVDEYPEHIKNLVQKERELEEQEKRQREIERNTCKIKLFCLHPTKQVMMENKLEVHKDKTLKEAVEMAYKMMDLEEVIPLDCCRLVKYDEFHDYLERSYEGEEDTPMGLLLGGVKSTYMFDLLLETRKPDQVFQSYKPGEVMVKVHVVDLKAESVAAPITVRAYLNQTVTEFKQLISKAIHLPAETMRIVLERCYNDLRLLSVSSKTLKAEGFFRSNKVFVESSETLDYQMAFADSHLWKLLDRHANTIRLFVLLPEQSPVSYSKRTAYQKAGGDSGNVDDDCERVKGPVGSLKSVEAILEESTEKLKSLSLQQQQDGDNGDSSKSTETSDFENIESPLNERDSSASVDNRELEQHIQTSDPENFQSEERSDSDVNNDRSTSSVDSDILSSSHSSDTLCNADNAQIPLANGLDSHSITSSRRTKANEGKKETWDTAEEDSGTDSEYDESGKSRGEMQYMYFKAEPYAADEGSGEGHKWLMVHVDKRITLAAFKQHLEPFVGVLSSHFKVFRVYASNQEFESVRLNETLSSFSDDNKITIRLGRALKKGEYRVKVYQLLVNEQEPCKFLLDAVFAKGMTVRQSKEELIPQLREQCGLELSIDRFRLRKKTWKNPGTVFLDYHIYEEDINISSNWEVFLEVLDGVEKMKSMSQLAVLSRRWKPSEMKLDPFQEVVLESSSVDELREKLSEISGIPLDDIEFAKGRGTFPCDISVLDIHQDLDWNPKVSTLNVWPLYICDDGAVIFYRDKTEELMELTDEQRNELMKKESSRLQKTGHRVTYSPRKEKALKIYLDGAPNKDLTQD
In short: as §1

[4] = biological target: T3, USP48 (UniProt Q86UV5)
T3 sequence (whole entry): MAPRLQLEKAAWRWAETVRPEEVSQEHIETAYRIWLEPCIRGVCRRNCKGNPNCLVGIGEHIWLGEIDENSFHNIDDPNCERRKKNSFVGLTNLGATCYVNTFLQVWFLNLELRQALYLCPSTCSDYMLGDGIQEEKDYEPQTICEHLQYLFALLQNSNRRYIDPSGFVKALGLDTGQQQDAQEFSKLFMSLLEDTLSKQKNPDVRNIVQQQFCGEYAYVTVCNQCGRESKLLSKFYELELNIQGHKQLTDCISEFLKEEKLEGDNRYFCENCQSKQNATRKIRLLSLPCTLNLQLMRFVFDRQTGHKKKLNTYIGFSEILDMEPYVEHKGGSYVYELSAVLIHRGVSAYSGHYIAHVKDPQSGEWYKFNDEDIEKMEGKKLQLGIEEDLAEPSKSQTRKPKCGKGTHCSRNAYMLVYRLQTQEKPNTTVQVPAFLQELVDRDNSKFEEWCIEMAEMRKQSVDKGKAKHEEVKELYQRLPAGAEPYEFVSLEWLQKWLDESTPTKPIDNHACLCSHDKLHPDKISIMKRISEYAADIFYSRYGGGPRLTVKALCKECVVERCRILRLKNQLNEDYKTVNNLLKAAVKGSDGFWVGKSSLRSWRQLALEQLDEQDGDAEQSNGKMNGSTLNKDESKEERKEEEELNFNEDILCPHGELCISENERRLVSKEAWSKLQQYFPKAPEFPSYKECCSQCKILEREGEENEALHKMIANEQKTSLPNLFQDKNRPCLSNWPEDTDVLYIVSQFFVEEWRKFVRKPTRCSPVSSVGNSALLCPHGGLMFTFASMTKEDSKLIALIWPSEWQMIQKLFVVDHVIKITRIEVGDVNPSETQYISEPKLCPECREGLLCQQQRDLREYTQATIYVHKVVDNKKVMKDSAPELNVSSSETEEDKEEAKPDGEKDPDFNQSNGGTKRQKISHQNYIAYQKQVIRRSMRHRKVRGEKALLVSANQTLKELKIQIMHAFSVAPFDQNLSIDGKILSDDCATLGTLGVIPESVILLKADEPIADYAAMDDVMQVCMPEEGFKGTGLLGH
In short: as §1

[5] = biological target: T4, USP5 (UniProt P45974)
T4 sequence (whole entry): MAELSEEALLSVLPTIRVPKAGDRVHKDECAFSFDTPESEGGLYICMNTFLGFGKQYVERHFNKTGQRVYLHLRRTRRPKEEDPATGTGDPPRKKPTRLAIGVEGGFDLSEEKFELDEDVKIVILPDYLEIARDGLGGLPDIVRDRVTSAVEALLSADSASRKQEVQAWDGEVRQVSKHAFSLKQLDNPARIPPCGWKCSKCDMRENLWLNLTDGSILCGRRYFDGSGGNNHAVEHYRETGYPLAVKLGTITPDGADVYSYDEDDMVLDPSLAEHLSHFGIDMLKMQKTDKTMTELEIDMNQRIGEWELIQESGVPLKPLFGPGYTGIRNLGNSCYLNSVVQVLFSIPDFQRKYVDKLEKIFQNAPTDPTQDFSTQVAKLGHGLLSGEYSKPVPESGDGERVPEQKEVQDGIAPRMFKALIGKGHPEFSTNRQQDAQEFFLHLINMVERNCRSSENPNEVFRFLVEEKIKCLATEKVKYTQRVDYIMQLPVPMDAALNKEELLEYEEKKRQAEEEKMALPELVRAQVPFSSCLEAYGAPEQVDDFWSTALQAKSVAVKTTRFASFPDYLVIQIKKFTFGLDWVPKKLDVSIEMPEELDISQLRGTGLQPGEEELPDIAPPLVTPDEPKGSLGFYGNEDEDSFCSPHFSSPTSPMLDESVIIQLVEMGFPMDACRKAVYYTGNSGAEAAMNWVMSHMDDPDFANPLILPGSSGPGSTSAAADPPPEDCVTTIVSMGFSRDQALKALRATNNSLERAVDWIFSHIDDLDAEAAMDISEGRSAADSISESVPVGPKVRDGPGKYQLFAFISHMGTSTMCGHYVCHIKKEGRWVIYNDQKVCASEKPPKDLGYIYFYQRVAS
In short: as §1

[6] = biological target: USP54 (UniProt Q70EL1)
In short: as §1

[7] = biological target: USP7 (UniProt Q93009)
In short: as §1

[8] = biological target: T5, USP8 (UniProt P40818)
T5 sequence (whole entry): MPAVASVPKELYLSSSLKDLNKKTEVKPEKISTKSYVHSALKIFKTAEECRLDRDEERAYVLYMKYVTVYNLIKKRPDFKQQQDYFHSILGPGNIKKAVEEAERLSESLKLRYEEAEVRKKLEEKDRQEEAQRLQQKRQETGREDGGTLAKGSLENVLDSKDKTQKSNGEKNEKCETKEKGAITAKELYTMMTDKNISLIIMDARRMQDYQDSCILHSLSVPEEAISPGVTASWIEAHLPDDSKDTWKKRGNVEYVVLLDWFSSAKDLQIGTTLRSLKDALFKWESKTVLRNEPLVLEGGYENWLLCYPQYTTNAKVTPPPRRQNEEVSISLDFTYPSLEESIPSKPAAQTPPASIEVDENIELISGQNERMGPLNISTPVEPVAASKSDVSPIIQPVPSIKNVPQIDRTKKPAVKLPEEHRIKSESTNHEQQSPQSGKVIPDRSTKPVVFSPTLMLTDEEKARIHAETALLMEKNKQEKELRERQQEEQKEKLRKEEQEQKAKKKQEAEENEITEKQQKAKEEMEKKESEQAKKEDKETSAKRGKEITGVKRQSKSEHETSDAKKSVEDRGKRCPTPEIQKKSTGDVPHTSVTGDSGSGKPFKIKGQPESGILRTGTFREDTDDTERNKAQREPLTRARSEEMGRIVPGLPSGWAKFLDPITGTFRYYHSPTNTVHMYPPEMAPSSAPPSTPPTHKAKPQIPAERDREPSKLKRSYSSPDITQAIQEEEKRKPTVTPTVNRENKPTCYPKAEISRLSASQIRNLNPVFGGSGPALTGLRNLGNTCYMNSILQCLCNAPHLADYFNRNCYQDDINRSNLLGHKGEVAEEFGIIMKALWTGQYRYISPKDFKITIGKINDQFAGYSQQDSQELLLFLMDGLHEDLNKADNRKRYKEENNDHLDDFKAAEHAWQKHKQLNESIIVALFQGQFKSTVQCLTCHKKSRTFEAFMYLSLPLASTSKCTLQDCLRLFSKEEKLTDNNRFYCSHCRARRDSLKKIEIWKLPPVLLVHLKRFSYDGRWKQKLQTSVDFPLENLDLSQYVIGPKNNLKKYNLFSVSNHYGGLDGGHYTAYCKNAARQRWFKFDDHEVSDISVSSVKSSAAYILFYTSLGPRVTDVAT
In short: as §1

Measured: log2 ratio of Biotin-Ahx-Ub-VS probe labelling

Chain of USP46 (P62068 whole entry): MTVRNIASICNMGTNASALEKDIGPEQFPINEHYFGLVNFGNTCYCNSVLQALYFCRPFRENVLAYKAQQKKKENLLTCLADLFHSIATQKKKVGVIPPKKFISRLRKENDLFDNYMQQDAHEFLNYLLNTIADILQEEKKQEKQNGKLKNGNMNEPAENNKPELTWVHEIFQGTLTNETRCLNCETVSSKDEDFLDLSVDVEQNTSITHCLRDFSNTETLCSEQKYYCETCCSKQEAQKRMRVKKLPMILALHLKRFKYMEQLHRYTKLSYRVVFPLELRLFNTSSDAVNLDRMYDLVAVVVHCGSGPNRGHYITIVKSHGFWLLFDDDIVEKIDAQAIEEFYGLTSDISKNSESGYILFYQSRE
Chain of USP7 (Q93009 whole entry, looked up): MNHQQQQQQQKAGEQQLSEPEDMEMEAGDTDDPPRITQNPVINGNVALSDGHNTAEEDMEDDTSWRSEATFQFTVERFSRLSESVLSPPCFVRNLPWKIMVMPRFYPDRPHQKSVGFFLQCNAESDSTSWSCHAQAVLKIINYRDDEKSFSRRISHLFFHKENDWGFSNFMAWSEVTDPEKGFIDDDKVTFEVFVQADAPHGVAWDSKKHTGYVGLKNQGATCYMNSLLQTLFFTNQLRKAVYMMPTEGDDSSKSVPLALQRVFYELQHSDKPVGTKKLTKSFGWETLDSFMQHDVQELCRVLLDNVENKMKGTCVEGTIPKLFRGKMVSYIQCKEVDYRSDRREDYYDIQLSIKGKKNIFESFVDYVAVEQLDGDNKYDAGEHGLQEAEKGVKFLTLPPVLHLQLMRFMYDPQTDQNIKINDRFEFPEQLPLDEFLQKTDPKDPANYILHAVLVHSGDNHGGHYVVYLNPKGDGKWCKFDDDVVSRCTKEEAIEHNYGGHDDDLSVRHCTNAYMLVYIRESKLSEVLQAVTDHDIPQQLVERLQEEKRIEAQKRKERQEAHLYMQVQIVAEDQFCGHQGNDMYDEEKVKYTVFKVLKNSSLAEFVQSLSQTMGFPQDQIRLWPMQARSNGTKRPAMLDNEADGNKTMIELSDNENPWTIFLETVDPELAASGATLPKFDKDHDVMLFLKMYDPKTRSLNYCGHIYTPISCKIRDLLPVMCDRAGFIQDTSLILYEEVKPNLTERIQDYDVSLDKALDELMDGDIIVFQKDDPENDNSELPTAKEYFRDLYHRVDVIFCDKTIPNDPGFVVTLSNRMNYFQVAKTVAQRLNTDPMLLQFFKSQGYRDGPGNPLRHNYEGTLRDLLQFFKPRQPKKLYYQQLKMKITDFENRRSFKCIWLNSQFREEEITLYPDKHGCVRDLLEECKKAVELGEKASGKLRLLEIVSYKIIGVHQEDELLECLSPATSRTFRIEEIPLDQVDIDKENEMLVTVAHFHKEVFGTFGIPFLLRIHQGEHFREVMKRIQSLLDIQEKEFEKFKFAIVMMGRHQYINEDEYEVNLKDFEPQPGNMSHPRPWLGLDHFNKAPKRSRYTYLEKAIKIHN
Chain of USP54 (Q70EL1 whole entry): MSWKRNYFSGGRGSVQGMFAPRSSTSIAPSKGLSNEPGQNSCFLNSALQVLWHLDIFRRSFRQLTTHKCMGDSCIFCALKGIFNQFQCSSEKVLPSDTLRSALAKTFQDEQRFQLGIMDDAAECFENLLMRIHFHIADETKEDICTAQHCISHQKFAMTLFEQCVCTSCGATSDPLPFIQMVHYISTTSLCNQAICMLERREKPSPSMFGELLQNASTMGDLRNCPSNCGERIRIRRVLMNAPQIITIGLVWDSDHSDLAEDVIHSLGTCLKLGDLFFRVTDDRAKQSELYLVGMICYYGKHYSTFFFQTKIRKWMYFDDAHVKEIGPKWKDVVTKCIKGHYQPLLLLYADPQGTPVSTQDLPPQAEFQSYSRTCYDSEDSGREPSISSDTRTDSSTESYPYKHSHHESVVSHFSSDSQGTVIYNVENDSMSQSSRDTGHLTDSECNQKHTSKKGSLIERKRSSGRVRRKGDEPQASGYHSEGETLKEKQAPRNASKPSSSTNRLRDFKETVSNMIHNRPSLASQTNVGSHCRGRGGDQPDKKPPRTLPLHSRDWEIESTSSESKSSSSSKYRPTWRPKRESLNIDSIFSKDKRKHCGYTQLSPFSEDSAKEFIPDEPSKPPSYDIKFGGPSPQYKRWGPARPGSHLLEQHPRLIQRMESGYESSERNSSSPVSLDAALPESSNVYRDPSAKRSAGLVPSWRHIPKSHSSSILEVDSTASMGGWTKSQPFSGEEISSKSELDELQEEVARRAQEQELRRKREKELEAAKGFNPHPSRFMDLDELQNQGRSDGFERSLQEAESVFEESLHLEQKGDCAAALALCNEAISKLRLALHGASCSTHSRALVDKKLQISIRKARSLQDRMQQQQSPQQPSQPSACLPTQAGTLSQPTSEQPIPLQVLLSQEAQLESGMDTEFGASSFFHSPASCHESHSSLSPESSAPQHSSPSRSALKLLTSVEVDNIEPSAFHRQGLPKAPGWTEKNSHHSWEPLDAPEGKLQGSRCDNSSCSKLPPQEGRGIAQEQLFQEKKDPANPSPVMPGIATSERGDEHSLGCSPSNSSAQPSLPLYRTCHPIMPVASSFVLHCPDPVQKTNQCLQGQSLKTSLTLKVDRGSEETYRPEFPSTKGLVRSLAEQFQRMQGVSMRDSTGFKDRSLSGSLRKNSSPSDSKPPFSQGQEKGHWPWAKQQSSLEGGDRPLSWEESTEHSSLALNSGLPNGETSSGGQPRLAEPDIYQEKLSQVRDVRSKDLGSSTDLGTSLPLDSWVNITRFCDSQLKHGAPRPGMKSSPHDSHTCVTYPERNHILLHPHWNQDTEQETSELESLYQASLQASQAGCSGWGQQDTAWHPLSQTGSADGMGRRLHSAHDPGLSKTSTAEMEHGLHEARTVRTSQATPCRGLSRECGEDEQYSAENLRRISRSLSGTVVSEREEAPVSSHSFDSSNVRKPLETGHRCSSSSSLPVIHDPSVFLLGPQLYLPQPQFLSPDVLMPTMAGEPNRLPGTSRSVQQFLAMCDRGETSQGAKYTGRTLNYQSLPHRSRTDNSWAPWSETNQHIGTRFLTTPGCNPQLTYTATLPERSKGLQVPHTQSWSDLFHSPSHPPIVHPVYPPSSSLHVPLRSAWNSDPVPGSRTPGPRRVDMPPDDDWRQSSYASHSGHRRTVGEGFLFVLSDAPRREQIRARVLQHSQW

Cc1ccc(N(C(=O)CCl)C2C=CS(=O)(=O)C2)cc1 (stereo not drawn)
inactive: [1] 0.262 | [2] -0.055 | [4] -0.839 | [5] 0.431 | [6] -0.495 | [8] 0.108
active: [3] -1.11 | [7] -1.19

— the supplement of paper PMC11732987, “Enantioselective OTUD7B fragment discovery through chemoproteomics screening and high-throughput optimisation” (Communications Chemistry, 2025)
